Results taken from PubChem BioAssay AID1159580 (chemical genetic matrix, 2015).
Screen size: about 5,500 compounds; about 2,000 (36%) were called active. About 18% were inconclusive and are not listed. Cut-off read from the data, not from the text of the source: active = normalized growth mostly below about 0.91 (no sharp cut-off); inconclusive = no clear call, values can overlap the other calls; inactive = mostly above about 0.92. This is one part of the list.

Assay: chemical genetic growth profiling, strain panel (AID 1159580);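 note: tested at 20 µM; growth read once vehicle control cultures reached saturation at 30 °C; 1 = growth at the plate median or of vehicle wells; lower values mean less growth of the strain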
Details: S. cerevisiae deletion strains, growth OD

Measured: normalized growth

CC(C)N(Cc1ccc(N(C)C)cc1)S(=O)(=O)c1cc(Cl)c(Cl)cc1Cl
inactive: locus YAL013W, strain DEP1, stronger effect = lower value 1 | locus YBR229C, strain ROT2, stronger effect = lower value 1.01 | locus YDL101C, strain DUN1, stronger effect = lower value 1.03 | locus YDL134C, strain PPH21, stronger effect = lower value 1.01 | locus YDR150W, strain NUM1, stronger effect = lower value 1.01 | locus YEL061C, strain CIN8, stronger effect = lower value 0.986 | locus YGR078C, strain PAC10, stronger effect = lower value 1.02 | locus YHR030C, strain SLT2, stronger effect = lower value 1.07 | locus YHR087W, strain rtc3, stronger effect = lower value 1 | locus YJR043C, strain POL32, stronger effect = lower value 1.01 | locus YJR075W, strain HOC1, stronger effect = lower value 1.02 | locus YKL190W, strain CNB1, stronger effect = lower value 1.01 | locus YLR039C, strain RIC1, stronger effect = lower value 1.01 | locus YLR058C, strain SHM2 (second series), stronger effect = lower value 1 | locus YLR085C, strain ARP6, stronger effect = lower value 1.06 | locus YLR262C, strain YPT6, stronger effect = lower value 0.999 | locus YML094W, strain GIM5, stronger effect = lower value 1.02 | locus YMR219W, strain ESC1, stronger effect = lower value 1 | locus YMR263W, strain SAP30, stronger effect = lower value 1.02 | locus YNL128W, strain TEP1, stronger effect = lower value 1.02 | locus YNL153C, strain GIM3, stronger effect = lower value 1.03 | locus YNL298W, strain CLA4 (second series), stronger effect = lower value 1.03 | locus YNL322C, strain KRE1, stronger effect = lower value 1.01 | locus YNR030W, strain Alg12, stronger effect = lower value 1.04 | locus YOL006C, strain TOP1, stronger effect = lower value 1.08 | locus YPL055C, strain LGE1, stronger effect = lower value 1 | locus YPL241C, strain CIN2, stronger effect = lower value 1.04 | locus YPR135W, strain CTF4, stronger effect = lower value 1.1
